49 compounds from PubChem BioAssay AID588342 (National Center for Advancing Translational Sciences (NCATS), 2011) can be followed below.

Molecules are shown by their SMILES. Screen size: about 360,000 compounds; about 25,000 (6.9%) were called active. Not shown: some 9% with an inconclusive outcome. The list comes from a sample in which actives are over-represented; it also holds similar structures and randomly drawn compounds. Unmarked numbers belong to inactive results. Calls come from the whole dose curve; as a rule, active = well fitted inhibition curve with a large enough effect; inconclusive = small, poorly fitted or top-dose-only effect; inactive = flat fitted curve, though single readings scatter.

Luciferin 4-monooxygenase (Photinus pyralis), sequence (P08659 whole entry, looked up): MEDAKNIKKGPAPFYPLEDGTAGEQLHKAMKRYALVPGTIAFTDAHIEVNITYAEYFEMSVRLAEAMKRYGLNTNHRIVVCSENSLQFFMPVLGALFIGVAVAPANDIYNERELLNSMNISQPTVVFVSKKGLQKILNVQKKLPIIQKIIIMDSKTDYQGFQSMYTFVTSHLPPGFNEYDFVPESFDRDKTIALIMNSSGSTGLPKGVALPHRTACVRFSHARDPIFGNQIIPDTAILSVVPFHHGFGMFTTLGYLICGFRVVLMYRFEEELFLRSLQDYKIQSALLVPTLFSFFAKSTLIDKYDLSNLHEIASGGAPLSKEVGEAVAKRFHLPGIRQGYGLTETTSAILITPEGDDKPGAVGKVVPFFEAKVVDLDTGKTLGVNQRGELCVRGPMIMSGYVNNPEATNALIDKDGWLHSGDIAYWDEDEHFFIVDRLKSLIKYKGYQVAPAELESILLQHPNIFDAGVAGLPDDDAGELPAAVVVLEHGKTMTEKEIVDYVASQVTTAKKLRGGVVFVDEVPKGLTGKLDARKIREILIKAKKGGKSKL

The target of this test is Luciferin 4-monooxygenase (Photinus pyralis) (UniProt P08659). The test can be described thus: qHTS profiling assay for firefly luciferase inhibitor/activator using purifed enzyme and Km concentrations of substrates (counterscreen for miR-21 project).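 For activity change, negative = inhibition: plate controls were vehicle for no effect and reference inhibitor for full effect.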 Note: nearly all actives have a fitted effect of over 55% in size. To be noted: purified FLuc, luminescence inhibition; series mostly up to 57.5 µM; activity change, negative = inhibition: at the top concentration. From the text:
MLPCN Grant: 1 R21 NS059478-01 (miR-21 grant) Assay Provider: NCGC NCGC Assay Overview: Firefly (Photinus pyralis) luciferase is one of the most commonly used transcriptional reporters for a number of reasons. It is considered one of the more dynamically responsive reporters -that is, responsive to changes in reporter transcription - as it requires no post-translational modifications and is enzymatically active directly after protein synthesis (Wood, 1998). Additionally, the half-life of the luciferase protein is short relative to other reporter-gene products (Wood, 1995). Whereas reporters with long half-lives potentially allow for increased signal due to accumulation of reporter-gene product, once accumulated in the cell, dynamic changes in reporter-gene expression may be difficult to detect(Fan and Wood, 2007; Almond et al., 2004). It has been shown that wild-type P. pyralis luciferase has a half-life of approximately […] hours in mammalian cells (Thompson et al., 1991). Firefly luciferase reporter-gene assays are also generally considered one of the most sensitive assay types (Wood, 1995; Wood, 1998). Although light produced in a bioluminescence reaction is of lower intensity than that produced during fluorescence emission, this is offset by little to no background light inherent to luminescent assays. Thus the luciferase reporter can be expressed at much lower levels than fluorescent proteins while still providing robust signal. # However, it was initially observed, in 1991, by Thompson et al., that compounds that resemble the substrates of firefly luciferase (FLuc) can act as competitive inhibitors of the enzyme, and that these compounds, upon interaction with luciferase in the cell, can actually stabilize the protein and increase its half-life. Accumulated intracellular FLuc protein can be measured as an increase in luminescence signal, upon addition of detection reagents (which contain high concentrations of FLuc substrates) commonly used in high-throughput screening. In cell-based reporter gene assays that use FLuc as the reporter gene to quantitate the potential influence of a given compound against the target biology, this apparent increase in luminescence can mistakenly be interpreted as identification of a compound that is active against the target of interest. This is the case for the miR-21 FLuc reporter gene assay used to identify inhibitors of the miR-21 pathway (PubChem AID 2289) - compounds of interest will inhibit miR-21 biogenesis/expression or activity, and are identified by causing an increase in luminescence, due to increased FLuc translation. However, FLuc inhibitory compounds that stabilize the FLuc protein will give an identical read-out, making it difficult to distinguish compounds that are active against the target from those active against FLuc. Previous profiling work to determine the prevalence of compounds that affect FLuc enzymatic activity (PubChem AID 411) identified that ~3% of the MLSMR library (then at ~72K) inhibited FLuc. […] Since the MLSMR had grown to ~350K compounds, and since it was expected that a significant percentage of compounds found active in the miR-21 FLuc assay would be FLuc inhibitors, the library was screened for activity against FLuc using a biochemical assay of purified FLuc and KM concentrations of FLuc substrates (D-luciferin and ATP).
NCGC Assay Protocol Summary: Reagents: 50mM Tris acetate, pH 7.5; 10mM Mg acetate; 10uM D-luciferin (Sigma #L9504); 10uM ATP; 0.01% Tween-20; 0.05% BSA; 10nM P. pyralis luciferase (Sigma #L9506) Control compounds used were two known firefly luciferase inhibitors (compounds (2) and (5) in Auld et al., 2010), and DMSO. […]
For orientation: In qHTS, concentration-response curves come from the screen itself.
Take `O=C(Nc1ccccc1)c1ccc2c(c1)OCCCO2`: the Potency is 1.2 µM (active).
For `Cc1ccc(-c2onc(C)c2C)cc1S(=O)(=O)Nc1ccccn1`, the “activity change, negative = inhibition” value was -14.3%.
In the case of `COc1ccc(OC)c(NC(=O)c2sc3nc(C)cc(C)c3c2N)c1`, the “activity change, negative = inhibition” value is -0.687%.
Turning to `CC(=O)Nc1cccc(Nc2nc(-c3cccs3)nc3ccccc23)c1`, the Potency was 23.9 µM (active).
Consider `Cc1ccc2nc(-c3ccc(Br)cc3)cn2c1`, for which the Potency is 0.0849 µM (active).
Turning to `COc1ccc(Br)cc1CNC(=O)c1cc(=O)[nH]c2ccc(S(=O)(=O)N3CCCC3)cc12`, the “activity change, negative = inhibition” value is -0.37%.
For `CCC(CC)c1nnc(NS(=O)(=O)Cc2ccccc2)s1`, the “activity change, negative = inhibition” value was -1.81%.
Still for that read-out and setting: the result for `CCc1cc2c(N3CCN(c4nnc(CC)s4)CC3)ncnc2s1` reads -1.27%.
For `Cn1c(-c2ccc(C(F)(F)F)cc2)cc2onc(-c3ccccc3)c2c1=O`, the Potency was 0.536 µM (active).
Take `COc1ccc(C(=O)NCc2nnc(SCCOc3ccccc3)n2C)cc1`: the “activity change, negative = inhibition” value was 0.822%.
For the compound `CC(=O)N(C1=C(Cl)C(=O)c2ccccc2C1=O)c1ccc(C(=O)O)cc1`, the Potency was 1.69 µM (active).
Take `CSCCC(NC(=O)c1ccccc1)C(=O)N1CCCCCCC1` (centres undefined): the “activity change, negative = inhibition” value was 0.843%.
In the case of `Cc1ccc(C)c(Cn2c(=O)n(CCC(=O)NCc3ccc4c(c3)OCO4)c(=O)c3sccc32)c1`, the “activity change, negative = inhibition” value is 1.45%.
`O=C(/C=C/c1cccc([N+](=O)[O-])c1)OCC(=O)N1CCOCC1`: the “activity change, negative = inhibition” value is 2.87%.
As to `COc1ccc(CC(=O)c2ccc(O)cc2O)cc1OC`, the “activity change, negative = inhibition” value is -6.24%.
With `COc1ccc(NC(=S)N2CCc3cc(OC)c(OC)cc3C2)cc1`, the “activity change, negative = inhibition” value was -3.32%.
Regarding `O=C(Nc1ccc2oc(-c3ccc(O)c(Br)c3)nc2c1)c1cc2ccccc2o1`, the “activity change, negative = inhibition” value was 2.43%.
On to `Cc1ccc(C)c(N2CCN(C(=O)Cn3nc(C)c4sc5ccccc5c4c3=O)CC2)c1`, for which the “activity change, negative = inhibition” value is 3.41%.
The same measure, in the same setting: next, `CCOc1ccc(NC(=O)CN(C)C(=O)c2cccc(S(=O)(=O)N3CCCC3)c2)cc1OCC`: 2.17%.
On to `Cc1cc(C)nc(N/N=C/c2ccncc2)n1`, for which the “activity change, negative = inhibition” value is 4.25%.
For the compound `CCCc1nnc(NC(=O)c2cccs2)s1`, the Potency is 16.9 µM (active).
`CC(=O)c1cccc(CN2CCC(CO)(Cc3ccccc3)CC2)c1`: the “activity change, negative = inhibition” value is 1.15%.
In the case of `CCOC(=O)c1c(S(=O)(=O)N2CCC(C(=O)NCc3ccccc3OC)CC2)c(C)n(C)c1C`, the “activity change, negative = inhibition” value is 2.97%.
On to `COc1ccc(S(=O)(=O)NCC(c2ccc(N(C)C)cc2)N2CCCC2)cc1` (centres undefined), for which the “activity change, negative = inhibition” value was -3.23%.
Consider `CCCNC(=O)c1ccccc1NC(=O)CSCc1ccc(OC)cc1`, for which the “activity change, negative = inhibition” value is 0.71%.
As for `Cc1nnsc1C(=O)N/N=C/c1ccccc1Cl`, the “activity change, negative = inhibition” value is -0.786%.
Consider `CCOC(=O)c1[nH]c(C)c(C(=O)OCC(=O)N2c3ccccc3CC2C)c1C` (centres undefined), for which the “activity change, negative = inhibition” value is -1.78%.
As to `COC(=O)/C(=C1\Oc2ccc(C(C)(C)C)cc2S1)C(F)(F)F`, the Potency is 3.79 µM (active).
`COc1cc(OC)cc(-c2nnc(N(C)C(=O)c3ccncc3)s2)c1`: the “activity change, negative = inhibition” value was -0.199%.
In the case of `CCOC(=O)c1c(S(=O)(=O)N2CCCC(C(=O)NCc3ccc(F)cc3)C2)c(C)n(CC)c1C` (centres undefined), the “activity change, negative = inhibition” value is 5.45%.
Turning to `Cc1cc2c(=O)n(C)c(SCC(=O)c3cc4ccccc4o3)nc2s1`, the activity change, negative = inhibition was 4.57% [at 2.3 µM].
In the case of `Cc1ccsc1C(=O)NC1CCCCC1C` (centres undefined), the “activity change, negative = inhibition” value is -4.61%.
On to `CCOC(=O)c1ccc(Nc2cc(C)nc3nc(C)nn23)cc1`, for which the “activity change, negative = inhibition” value was 4.41%.
Consider `CCOC(=O)c1cnc2c(C)cc(Cl)cc2c1NCCc1ccc(OC)c(OC)c1`, for which the “activity change, negative = inhibition” value was -8.82%.
Consider `CN(C(=O)CN1C(=O)S/C(=C\c2ccccc2F)C1=O)C1CCS(=O)(=O)C1` (centres undefined), for which the “activity change, negative = inhibition” value is -13.4%.
Regarding `COc1ccccc1CN(C)C(=O)c1cc2ccccc2o1`, the “activity change, negative = inhibition” value is -12.7%.
For the compound `CCOc1ccc(-c2cc(C)n3nc(C(=O)Nc4ccc(C)c(C)c4)cc3n2)cc1`, the “activity change, negative = inhibition” value is 2.77%.
With `CN(C)CCn1c2c(c(SCC(=O)NCc3ccccc3)nc1=O)CCC2`, the “activity change, negative = inhibition” value was -2.52%.
For the compound `CNC(=O)c1nnn(-c2ccccc2)c1C(=O)NC`, the “activity change, negative = inhibition” value was -2.19%.
Same read-out and setting: the result for `Cc1ccc(OCC(=O)Nc2ccc(-c3nc4ncccc4o3)cc2)cc1` reads -2.22% [at 2.3 µM].
For the compound `Cc1ccc2nc(COc3ccccc3NC(=O)Nc3ccc(F)c(Cl)c3)cc(=O)n2c1`, the “activity change, negative = inhibition” value was -18.2%.
With `COc1cc(OC)c(NC(=O)c2cc(S(=O)(=O)N3CCCC3)cn2C)cc1Cl`, the “activity change, negative = inhibition” value was -6.55%.
On to `COc1cc(NC(=O)c2ccc3c(c2)OCO3)ccc1NC(=O)c1cccs1`, for which the Potency is 10.7 µM (active).
As for `N#Cc1nc(Cc2ccccc2)oc1NCCc1ccccc1`, the Potency was 16.9 µM (active).
Take `CCc1ccc(NC(=O)C(=O)NNC(=O)c2cccs2)cc1`: the Potency is 16.9 µM (active).
For the compound `O=C(CC1Oc2ccc(Cl)cc2NC1=O)NCc1ccccc1` (centres undefined), the “activity change, negative = inhibition” value is -6.6%.
Same read-out and setting: the result for `COc1ccc(C)cc1N(CC(=O)N1CCC(C)CC1)S(=O)(=O)c1ccc(C)cc1` reads -7.97%.
With `O=C(Cn1cnc2c(cnn2-c2ccccc2)c1=O)NCc1ccccc1`, the “activity change, negative = inhibition” value is 0.29%.
In the case of `CN(c1ccc(O)cc1)c1nc(-c2cccnc2)cs1`, the Potency is 4.78 µM (active).
